Shown are actives, neighbours in structure and some others; about 9.4% of the full set was active somewhere.
IMPase inh: qHTS Assay for Identifying the Cell-Membrane Permeable IMPase Inhibitors. CHO-M1 cells, IP1 accumulation, HTRF TR-FRET ratio. inhibition (IP1 accumulation), % at 46.1 µM. 120,000 tested, under 10 active. AID 901, 2007; active = well fitted curve in the direction sought with a large enough effect in the signal ratio, not every such curve was filed as active; inconclusive = small, poorly fitted or top-dose-only effect, or a change in a side signal; inactive = no such curve, though single readings can be large or run the other way; the % refers to the signal ratio;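 also: cells stimulated with carbachol in lithium chloride buffer; plate controls were DMSO basal wells for no effect and reference inhibitor wells for full effect; higher means more IMPase inhibition seen as more IP1 and lower FRET ratio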
Target sequence (P97697 whole entry, looked up): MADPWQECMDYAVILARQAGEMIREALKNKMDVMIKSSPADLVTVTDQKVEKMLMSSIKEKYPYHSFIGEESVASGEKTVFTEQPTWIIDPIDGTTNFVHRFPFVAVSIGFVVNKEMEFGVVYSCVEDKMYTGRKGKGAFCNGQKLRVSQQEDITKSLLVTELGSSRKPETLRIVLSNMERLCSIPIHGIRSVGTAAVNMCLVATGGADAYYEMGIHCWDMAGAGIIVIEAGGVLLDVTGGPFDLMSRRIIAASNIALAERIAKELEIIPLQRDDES
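The IP-One HTRF competitive assay in carbachol-stimulated CHO-M1 cells quantifies cellular IP1. Compounds spanned up to 46 uM final, and activity is expressed as AC50 from concentration-response fits of the ratio and donor data.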
HPGD inh: qHTS Assay for Inhibitors of HPGD (15-Hydroxyprostaglandin Dehydrogenase). 15-hydroxyprostaglandin dehydrogenase [NAD(+)] (Homo sapiens), P15428. purified HPGD, NADH fluorescence kinetic, PGE2 substrate. Potency, µM, without a hit: top-dose activity change, negative = inhibition, most hits filed as inhibitors. actives 4.3% (n = 150,000). AID 894, 2007; active = well fitted inhibition curve with a large enough effect, not every such curve was filed as active; inconclusive = small, poorly fitted or top-dose-only effect, or another doubt; inactive = no such curve, though single readings can be large or run the other way; also: potency is read from the fitted curve at half-maximal effect; % is scaled to controls: 0 for no effect and ±100 for the full control effect
Target sequence (P15428 whole entry, looked up): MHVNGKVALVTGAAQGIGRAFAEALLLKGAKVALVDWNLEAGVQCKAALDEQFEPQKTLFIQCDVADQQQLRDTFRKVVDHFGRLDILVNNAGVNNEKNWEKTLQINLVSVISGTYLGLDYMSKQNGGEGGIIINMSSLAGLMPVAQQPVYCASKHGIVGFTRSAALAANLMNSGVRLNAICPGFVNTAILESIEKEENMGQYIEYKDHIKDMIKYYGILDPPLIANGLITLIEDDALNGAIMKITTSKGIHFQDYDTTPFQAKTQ
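20 nM HPGD preincubated 15 min at room temperature with compound in 50 mM Tris-HCl pH 8, 0.01% Tween 20. Started with 1 mM NAD+ and 30 uM prostaglandin E2; NADH fluorescence (360/450 nm) read 5 times over 30-s intervals, last minus first.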
HttQ103 aggreg: qHTS Multiplex Assay to Identify Dual Action Probes in a Cell Model of Huntington: Aggregate Formation (GFP); PC12 HttQ103-GFP aggregates, Acumen cytometry, 40 h; Potency, µM (top dose mostly 46.1 µM), for inactives: top-dose activity change, negative = inhibition, usual class: inhibitors; actives 1.1% (n = 220,000); AID 1688, 2009; also: potency is read from the fitted curve at half-maximal effect; % is scaled to controls: 0 for no effect and ±100 for the full control effect; nearly all actives have a fitted effect of over 60% in size
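Ecdysone-promoter PC12 model expressing HTT exon 1 Q103 fused to GFP, induced by tebufenozide at 100 nM final. Compounds titrated; aggregates sized 1–25 µm scored on a 488 nm laser cytometer.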
HTT ATP protect: qHTS Multiplex Assay to Identify Dual Action Probes in a Cell Model of Huntington: Cytoprotection (ATP); PC12 HTT-Q103 induced, cytoprotection, ATP luminescence, 40 h; AID 1471, 2008; actives 0.14% (n = 230,000); Potency, µM (titrated, usually from 56.4 µM), without a hit: cytoprotection (ATP increase), usual class: activators; also: potency is read from the fitted curve at half-maximal effect; % of control where 0% means no effect; nearly all actives have a fitted effect of over 45% in size
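Cells were plated at 1500 per well in phenol red-free DMEM with 5% equine and 5% calf serum. Tebufenozide (100 nM final) and compounds were added, then ATPlite reagent, and luminescence was read.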
IMPase Li cell: qHTS Assay for Identifying the Cell-Membrane Permeable IMPase Inhibitors: Potentiation with Lithium; Potency, µM (doses to about 59.4 µM), for inactives: at the top dose activity, negative = IMPase inhibition, usual class: inhibitors; CHO-M1 cells, IP1 TR-FRET (IP-One), carbachol + lithium; actives 0.35% (n = 210,000);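 also: IP1 builds up when IMPase is blocked and the TR-FRET signal falls; potency is read from the fitted curve at half-maximal effect; plate controls were basal vehicle for no effect and high inhibitor control for full effect; nearly all actives have a fitted effect of over 50% in size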
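CHO-M1, 2000 cells/well, 16–30 h culture; cpd + low Li+, 30 min 37C; lysis with d2-IP1/Eu-anti-IP1 Ab, 10 min RT; TR-FRET 665/620 ratio and 620 channel; AC50 via Hill.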
ALDH1A1 inh: qHTS Assay for Inhibitors of Aldehyde Dehydrogenase 1 (ALDH1A1); Aldehyde dehydrogenase 1A1 (Homo sapiens), P00352; AID 1030, 2008; actives 7.3% (n = 220,000); Purified ALDH1A1, NADH fluorescence, propionaldehyde substrate; Potency, µM (doses to about 75.3 µM), for the others: top-dose activity, negative = inhibition, hits mostly inhibitors; active = well fitted inhibition curve with a large enough effect, not every such curve was filed as active; inconclusive = small, poorly fitted or top-dose-only effect, or another doubt; inactive = no such curve, though single readings can be large or run the other way;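 also: potency is read from the fitted curve at half-maximal effect; plate controls were no enzyme wells and a reference inhibitor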
An asterisk follows results filed as active; u = inconclusive; x = not tested or not shown; [ ] = another dose, or the depositor's remark. Unless noted, calls follow the shape of the dose curve; as a rule, active = well fitted curve in the direction sought with a large enough effect; inconclusive = small, poorly fitted or top-dose-only effect, or another doubt; inactive = no such curve, though single readings can be large; an effect the other way counts as inactive or inconclusive.

SMILES	IMPase inh	HPGD inh	HttQ103 aggreg	HTT ATP protect	IMPase Li cell	ALDH1A1 inh
CC(=O)CCC(=O)O	x	x	-4%	1%	x	x
CC(C)CCN1C(=O)CC(NNC(=O)c2ccc(S(=O)(=O)N3CCCC3)cc2)C1=O (stereo not drawn)	x	x	-13%[9.22 µM]	1%[10 µM]	x	13µM*
COc1ccc(-n2cc(-c3ccc(OC)c(OC)c3)[nH]c2=S)cc1	x	x	7%	-29%	-4%	u
O=C(NN1C(=O)C2C3C=CC(O3)C2C1=O)c1cccc(O)c1 (stereo not drawn)	-4	-3%	2%	-7%[10 µM]	6%	20µM*
CC1(C)CC(=O)C(C2(O)C(=O)N(Cc3ccccc3)c3ccccc32)CO1 (stereo not drawn)	-3	-7%	7%	-59%[10 µM]	11%[38.3 µM]	0.032µM*
Cc1ccc(-n2nnc3c(=O)n(CC(=O)OCc4ccccc4)cnc32)cc1	13	-18%	0.0028µM*	x	18%[38.3 µM]	-7%
CC(C)Cc1csc(NC(=O)c2ccc(F)cc2)c1C(=O)O	x	25µM*	u	-73%[10 µM]	-2%	3%
CCN(CC(=O)Nc1ccc(N2CCOCC2)cc1)Cc1nc2ccccc2c(=O)[nH]1	5	-25%	15%	-29%	-5%[38.3 µM]	22µM*
NC(=O)CS(=O)(=O)c1nc2ccccc2n1Cc1ccccn1	x	x	-5%	3%	-4%	-2%
CCC1CCCCN1C(=O)c1sc2nc(C)nc(N(CC)CC)c2c1C (stereo not drawn)	x	x	-24%	4%	2%	1%
Cc1cc(C)cc(/C=C/C2OCC(O)C2Oc2ccc(C3CCCC3)cc2)c1 (stereo not drawn)	x	x	x	-3%[10 µM]	x	-1%[13.5 µM]
CN1/C(=C\C(=O)c2cccs2)Sc2ccccc21	-1	x	16µM*	-98%[10 µM]	x	14%
COC(=O)c1ccc(C2c3c(oc4ccccc4c3=O)C(=O)N2c2nc(C)c(C(=O)OC)s2)cc1 (stereo not drawn)	-2	x	x	x	x	x
CN(C)c1ccc(/C=C/C(O)=C2/C(=O)N(C)C3(C)CC2c2ccccc2O3)cc1 (stereo not drawn)	-3	-18%	31%	-3%[10 µM]	22%[38.3 µM]	20µM*
C=CCN1C(=O)CSc2ccc(C(=O)NCc3cccs3)cc21	x	x	-15%	3%[10 µM]	6%	8.9µM*
O=c1nc(SCc2ccc(Cl)cc2)nc(-c2ccccc2)[nH]1	x	x	-16%[9.22 µM]	2%[10 µM]	x	x
O=C(Nc1ccccc1)Nc1ccc(Cl)c([N+](=O)[O-])c1	x	-6%	13µM*	-9%[0.074 µM]	14%	-3%
O=C(c1ccc(F)cc1)N1CCN(c2ccc([N+](=O)[O-])c(N3CCCCC3)c2)CC1	5	x	-1%	-30%	x	5%
COc1ccccc1N1C(=O)N(C(C)=O)C2C1Nc1ccccc1N2C (stereo not drawn)	10	-10%	u	-52%	22%[38.3 µM]	1.8µM*
Cc1cccc(S(=O)(=O)c2c(C)cc(C)nc2Cl)c1	x	x	-4%	-11%	0%	5%
COc1cc(OC)cc(C(=O)Oc2c(CN3CCOCC3)cc(Cl)c3cccnc23)c1	x	x	4.5µM*	-76%[10 µM]	x	u
O=C(COc1ccc(Cl)cc1)N1CCN(c2ccc([N+](=O)[O-])c(N3CCCCC3)c2)CC1	0	-9%	1%	-31%[10 µM]	-21%	2.5µM*
CC(C)c1onc(C(=O)N2CCN(Cc3ccccc3)CC2)c1[N+](=O)[O-]	x	-8%	-1%	x	-2%	2.5µM*
O=C(NNC(=S)Nc1ccc(OC(F)F)cc1)c1cc2c(s1)CCCC2	9	-19%	-2%	-4%[1.9 µM]	-7%	8.9µM*
O=C(NCc1ccccc1F)C1CCN(C(=O)c2sccc2-n2cccc2)CC1	x	x	-2%	-24%	-3%	2.5µM*
SMILES	IMPase inh	HPGD inh	HttQ103 aggreg	HTT ATP protect	IMPase Li cell	ALDH1A1 inh
CCCCn1c(SCC(=O)NCc2ccco2)nnc1-c1ccco1	0	-24%	16%	-9%[10 µM]	-4%[38.3 µM]	20µM*
CCOC(=O)c1sc(NC(C)=O)c(C(=O)OCC)c1C	u	-12%	-7%	10%	24%[38.3 µM]	u
COc1ccccc1/C=C(/CC(=O)NCc1ccc2c(c1)OCO2)c1nc2ccccc2s1	x	-13%	4%	-7%[10 µM]	8%	1.4µM*
COc1cccc(NC(=S)N2CCN(c3ccc([N+](=O)[O-])cc3)CC2)c1	x	x	-18%	-48%	-1%	7.9µM*
CCOc1ccccc1CNC(=O)C1CCN(C(=O)c2sccc2-n2cccc2)CC1	11	-12%	u	-41%	-22%[38.3 µM]	0.63µM*
O=C(CC1SC2=NCCN2C1=O)Nc1ccc(Br)cc1 (stereo not drawn)	x	-3%	-17%	20%[10 µM]	-3%	3%
COc1ccc(Oc2ccc(N/C=C3\CCCC3=O)cc2)cc1	x	-16%	-1%	7%[10 µM]	9%	u
O=C(CSc1ccsc1[N+](=O)[O-])NCc1ccccc1	x	x	-9%[9.22 µM]	-19%[10 µM]	9%	3.2µM*
O=C(O)CCCCn1cnc2c(=S)nc[nH]c21	x	-14%	x	-4%[10 µM]	-2%	-13%[13.5 µM]
CC1C/C(=N\NC(=S)NCc2ccccc2)CC(C)(C)C1 (stereo not drawn)	5	-15%	-12%	18%	22%[38.3 µM]	25µM*
c1ncc(-c2ccc3c(c2)OCO3)c(NCCc2cnc[nH]2)n1	x	-23%	x	18%	15%	u
O=[N+]([O-])c1cc(S(=O)(=O)Nc2ccccc2)ccc1N1CCN(c2ccc(O)cc2)CC1	x	-20%	4%	25%[10 µM]	16%	32µM*
C#CCN1C(C)=C(C(=O)OC)[C@@H](c2cccc([N+](=O)[O-])c2)C(C(=O)OCC)=C1C	11	x	x	-9%[1.9 µM]	x	x
Cc1nn(CC(O)c2ccccc2)c(C)c1Br (stereo not drawn)	4	-3%	-16%[9.22 µM]	-4%	-7%[38.3 µM]	18µM*
CCOc1cc(C(=O)Nc2ccc(-c3nc4cc(Cl)ccc4o3)cc2)cc(OCC)c1OCC	-9	x	x	x	x	x
CC(C)N(C(=O)CSc1nn2c(=O)c(C(C)(C)C)nnc2s1)c1ccccc1	-8	-20%	-9%	19%	11%[38.3 µM]	22µM*
